# According to PubChem BioAssay (NCATS):
# Records with an inconclusive call do not appear. Where a call stands in place of a potency, no number is given. Active and inactive are the calls of the source. Unless noted, calls come from the whole dose curve; as a rule, active = well fitted curve in the direction sought with a large enough effect; inconclusive = small, poorly fitted or top-dose-only effect, or another doubt; inactive = no such curve, though single readings can be large; an effect the other way counts as inactive or inconclusive.
# Key:
# [1] = target: Catechol O-methyltransferase (Homo sapiens) (UniProt P21964); assay: Confirmatory Screen for Target Class Profiling of Small Molecule Inhibitors of Methyltransferases (AID 1745852; calls by dose curve; note: potency is the fitted concentration of half-maximal effect); details: MTase-Glo luminescence, SAH detection, recombinant enzyme; measured here: COMT max response; stronger effect = lower value
# Sequence of Catechol O-methyltransferase (Homo sapiens) (P21964 whole entry, looked up): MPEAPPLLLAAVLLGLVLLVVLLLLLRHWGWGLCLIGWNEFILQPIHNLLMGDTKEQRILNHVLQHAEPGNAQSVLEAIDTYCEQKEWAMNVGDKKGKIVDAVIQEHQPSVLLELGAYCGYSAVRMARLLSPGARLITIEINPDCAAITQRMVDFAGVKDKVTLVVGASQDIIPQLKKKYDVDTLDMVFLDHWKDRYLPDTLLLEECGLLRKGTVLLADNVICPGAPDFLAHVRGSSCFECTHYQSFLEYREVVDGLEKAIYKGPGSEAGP
# [2] = target: Guanidinoacetate N-methyltransferase (Homo sapiens) (UniProt Q14353); assay: as above; details: activity change, negative = inhibition: at 57.3 µM (top of the series) unless noted
# [3] = target: Nicotinamide N-methyltransferase (Homo sapiens) (UniProt P40261); assay: as above; details: MTase-Glo luminescence, SAH detection, recombinant enzyme; measured here: NNMT max response; stronger effect = lower value
# Sequence of Nicotinamide N-methyltransferase (Homo sapiens) (P40261 whole entry, looked up): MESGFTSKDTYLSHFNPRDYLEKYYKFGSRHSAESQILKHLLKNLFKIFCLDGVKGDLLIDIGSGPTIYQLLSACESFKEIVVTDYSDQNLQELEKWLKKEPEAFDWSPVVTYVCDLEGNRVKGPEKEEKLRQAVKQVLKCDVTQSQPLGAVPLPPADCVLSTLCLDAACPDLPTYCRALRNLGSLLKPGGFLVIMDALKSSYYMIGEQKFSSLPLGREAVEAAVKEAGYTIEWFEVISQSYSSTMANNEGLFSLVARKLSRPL
# [4] = target: Phenylethanolamine N-methyltransferase (Homo sapiens) (UniProt P11086); assay: as above; details: MTase-Glo luminescence, SAH detection, recombinant enzyme; measured here: PNMT max response; stronger effect = lower value
# Sequence of Phenylethanolamine N-methyltransferase (Homo sapiens) (P11086 whole entry, looked up): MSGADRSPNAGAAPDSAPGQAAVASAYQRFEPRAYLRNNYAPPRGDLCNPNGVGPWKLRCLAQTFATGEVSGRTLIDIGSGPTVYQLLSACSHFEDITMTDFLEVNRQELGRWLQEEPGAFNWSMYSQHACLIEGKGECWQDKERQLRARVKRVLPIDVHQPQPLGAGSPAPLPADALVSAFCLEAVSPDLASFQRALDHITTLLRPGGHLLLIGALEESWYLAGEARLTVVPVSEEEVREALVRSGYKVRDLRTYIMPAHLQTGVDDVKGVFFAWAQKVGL
# [5] = target: Glutathione peroxidase 1 (Homo sapiens) (UniProt P07203); assay: Primary qHTS Assay for Inhibitors of Recombinant Selenoprotein Glutathione Peroxidase 1 (GPX1) (AID 1845191); note: nearly all actives have a fitted effect of over 65% in size
# Sequence of Glutathione peroxidase 1 (Homo sapiens) (P07203 whole entry, looked up): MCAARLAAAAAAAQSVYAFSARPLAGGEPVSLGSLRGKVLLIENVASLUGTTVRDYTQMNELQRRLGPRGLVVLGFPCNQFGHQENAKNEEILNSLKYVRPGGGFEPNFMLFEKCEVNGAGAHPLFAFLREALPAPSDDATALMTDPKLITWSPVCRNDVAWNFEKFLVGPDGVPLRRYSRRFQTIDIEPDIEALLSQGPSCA
# In short: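 GR-coupled assay: compounds preincubated 30 min at room temperature with GPX1, then reaction started with CHP; final 10 nM GPX1, 1 mM GSH, 0.5 mM CHP, 0.5 mM NADPH, 100 nM GR, 0.01% BSA, pH 7.5 Tris buffer. NADPH fluorescence (340/450 nm) read at 0 and 15 min.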
# [6] = target: Phospholipid hydroperoxide glutathione peroxidase GPX4 (Homo sapiens) (UniProt P36969); assay: Primary qHTS Assay for Inhibitors of Recombinant Selenoprotein Glutathione Peroxidase 4 (GPX4) (AID 1845192); note: nearly all actives have a fitted effect of over 65% in size
# Sequence of Phospholipid hydroperoxide glutathione peroxidase GPX4 (Homo sapiens) (P36969 whole entry, looked up): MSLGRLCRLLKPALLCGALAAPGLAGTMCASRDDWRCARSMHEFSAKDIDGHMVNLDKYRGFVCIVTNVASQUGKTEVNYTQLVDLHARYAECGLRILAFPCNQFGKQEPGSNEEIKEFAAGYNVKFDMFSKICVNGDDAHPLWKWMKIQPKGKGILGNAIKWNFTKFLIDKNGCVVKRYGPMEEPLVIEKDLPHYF
# In short: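 GR-coupled assay: recombinant GPX4 preincubated 30 min with compound at room temperature; final 200 nM GPX4, 1 mM GSH, 0.5 mM cumene hydroperoxide, 0.5 mM NADPH, 100 nM GR, 0.01% BSA, pH 7.5 Tris. NADPH fluorescence (340/450 nm) read at 0 and 15 min.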
# [7] = target: Luciferin 4-monooxygenase (Photinus pyralis) (UniProt P08659); assay: Primary firefly luciferase (FLuc) qHTS assay for identification of artifact compounds. (AID 1845220); note: nearly all actives have a fitted effect of over 60% in size
# In short: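 Enzymatic FLuc inhibition assay: compounds pre-exposed to luciferin/ATP (10 uM each) for 15 min, then purified P. pyralis enzyme at 10 nM added. Read-out: luminescence at 5 min.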
# [8] = Primary fluorescence-based thiol-reactive (MSTI) qHTS assay for identification of artifact compounds. (AID 1845221); note: nearly all actives have a fitted effect of over 65% in size; note: potency is the fitted concentration of half-maximal effect
# In short: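 First, 4 uM MSTI in 2% DMSO/PBS pH 7.4 was dispensed; next, compounds were added; then plates sat 1 h at room temperature without light. Finally, emission at 598 nm was recorded.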
# [9] = test system: Nanoluciferase (engineered Oplophorus gracilirostris luciferase); assay: Primary Nanoluciferase (NLuc) qHTS assay for identification of artifact compounds. (AID 1845222);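 note: NLuc secreted into diluted conditioned medium of S16 cells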
# In short: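 S16 cell supernatant NLuc, 1:55; cpds qHTS; 15 min RT dark; Nano-Glo substrate 1:100, 5 min; luminescence; Hill fit of % inhibition.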
# [10] = Primary redox qHTS assay for identification of artifact compounds. (AID 1845223)
# In short: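 Amplex Red (25 uM) and HRP (250 mU/mL) in HBSS, with compounds for 15 min, then 250 uM DTT for 30 min, room temperature, dark. Fluorescence 525/598 nm read; normalized to DMSO and 10 uM DA3003; Hill fit.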
SMILES,activity [1] [%],Potency [2],activity [3] [%],activity [4] [%],Potency [5],Potency [6],Potency [7],Potency [8],Potency [9],Potency [10],"activity change, negative = inhibition [2]"
COc1cc2ncnc(Nc3cccc(I)c3)c2cc1OC,-55.8,34.1 µM (active),-40.1,-56.9,inactive,inactive,inactive,inactive,inactive,inactive,
COc1cc(/C=C2\CCCN([C@@H](C)c3ccc(F)cc3)C2=O)ccc1-n1cnc(C)c1,-8.51,2.41 µM (active),-25.5,-13,inactive,inactive,inactive,inactive,inactive,inactive,
COc1cc(N2CCC(N)CC2)ccc1Nc1ncc(Cl)c(-c2c[nH]c3ccccc23)n1,-32.1,24.1 µM (active),-35.8,-27,inactive,inactive,inactive,1.89 µM (active),inactive,inactive,
COc1c2c(c(C)c3c1C(=O)OC3)O[C@@]1(C)C[C@@H](OC(C)=O)[C@]34O[C@](OC)(CC[C@]3(C)[C@H]1C2)OC4(C)C,-8.48,,-50.2,-7.63,inactive,inactive,inactive,inactive,inactive,inactive,2.06% [at 29.8 µM]
Clc1ccc(Cn2c(Cc3ccccc3)nc3ccccc32)cc1,-6.59,,-51,-7.3,inactive,inactive,inactive,inactive,inactive,inactive,-6.78%
C=C1C(=O)OC2/C=C(\CO)CC/C=C(\C=O)C(OC)C(OC(=O)C(C)CC)C12 (stereo not given),-88.5,,4.11,1.39,inactive,inactive,inactive,4.12 µM (active),inactive,inactive,0% [at 29.8 µM]
C=C1C(=O)OC2C1CCC1(C)C(O)CCC(=C)C21 (stereo not given),-62.8,,1.08,-1.43,inactive,inactive,inactive,11.9 µM (active),inactive,inactive,-2.15%
Cc1cc(C)cc(-c2cnc3cc(Cl)c(-c4cccc(O)c4)cc3c2OCCCN)c1,-38.4,42.9 µM (active),-83.8,-37.3,inactive,inactive,inactive,inactive,inactive,inactive,
CCN(CC)C(=O)c1ccc(Nc2nc(OCC3CCCCC3)c3[nH]cnc3n2)cc1,-18.1,30.4 µM (active),-75.3,-18.4,inactive,inactive,inactive,inactive,inactive,inactive,
C[C@H](Nc1cc2c(-c3ccc4c(c3)OCO4)noc2cn1)c1ccccc1,-8.55,,-7.23,-13.9,inactive,inactive,inactive,inactive,inactive,inactive,-10.4%
C=CC(=O)Nc1ccc2ncnc(Nc3cccc(Br)c3)c2c1,-59.2,19.2 µM (active),-38.9,-49.9,inactive,inactive,inactive,inactive,inactive,inactive,
C=C1C(=O)OC2C1CCC1(C)C(O)CC=C(C)C21 (stereo not given),-60.3,,-3.54,-2.19,inactive,inactive,inactive,11.9 µM (active),inactive,inactive,-6.03%
Cc1cc(NC(=O)NCCN2CCC(O)(Cc3ccccc3)CC2)c2ccccc2n1,-2.12,,2.4,0.991,inactive,inactive,inactive,inactive,inactive,inactive,0%
O=C(NCCCNc1nc(Nc2cccc(CN3CCOCC3)c2)ncc1C1CC1)C1CCC1,-3.13,,-11.4,-23.2,inactive,inactive,inactive,inactive,inactive,inactive,0%
CCn1c(-c2nonc2N)nc2c(C#CC(C)(C)O)ncc(OCC3CCCNC3)c21 (stereo not given),-1.89,,-28,-3.65,inactive,inactive,inactive,inactive,inactive,inactive,0.279%
C[C@H](Oc1cc(-c2cnn(C3CCNCC3)c2)cnc1N)c1c(Cl)ccc(F)c1Cl,-64.7,27.1 µM (active),-75.2,-61.8,inactive,inactive,inactive,inactive,inactive,inactive,
CS(=O)(=O)Nc1ccc2oc3c(OC(F)F)ccc(C(=O)Nc4c(Cl)cncc4Cl)c3c2c1,-3.19,,-19.3,-4.54,inactive,inactive,inactive,inactive,inactive,inactive,-1.02%
NCC(CNc1nc(Nc2cccc(NC(=O)N3CCCC3)c2)ncc1I)C(=O)c1cccs1 (stereo not given),-3.81,,-36.6,-13.7,inactive,inactive,inactive,inactive,inactive,inactive,0%
COc1ccccc1OCCNCC(O)CCOc1cccc2[nH]c3ccccc3c12 (stereo not given),-5.33,,-4.12,-93.1,inactive,inactive,inactive,inactive,inactive,inactive,2.56%
